Sensor-assay potency score (higher = more potent) data for 60 sequences are collected here from the OligoGym collection.

Assay in all cases: pooled miR-30 sensor sort-seq; sequence = guide strand
What all share (conditions): shRNA

The target in assay [1] is PDE1C.
Assay [2] addresses PDGFRB.
In assay [3] the target is PDIA5.
For assay [4], the target named is PDE8B.
Assay [5] deals with PFKFB4.
For assay [6], the target named is PGD.
Assay [7] concerns the target PGBD3.
The target in assay [8] is PEX11G.
For assay [9], the target named is PGLYRP2.
Note: reference of the scale not given here.

As for TGAACGATGCTCTTGAACCGGG, the sensor-assay potency score (higher = more potent) in [1] was -0.343. With TTTGATGGCATTGTAGAACTGC, in assay [2], the sensor-assay potency score (higher = more potent) turned out to be 0.772. In [3], TCATACTGGAACAAGAACCGTC displayed a sensor-assay potency score (higher = more potent) of 0.647. As for TTAAAAACTCACATACTCCAAA, the sensor-assay potency score (higher = more potent) in [4] is -0.433.

ATCGCTCTGACTATCTTCCTTT: the sensor-assay potency score (higher = more potent) in [4] is -0.16. Consider TTGAGTAAAAATCTCACGTTGT, for which, in [1], the sensor-assay potency score (higher = more potent) is 0.531. With TATATTTATAACCTTTGTGATG, the sensor-assay potency score (higher = more potent) in assay [4] was -1.47. Take ATTCTCTCCACAAATATCCCAG: the sensor-assay potency score (higher = more potent) in assay [1] is -0.723. On to TTTGAGTAAAAATCTCACGTTG, for which, in assay [1], the sensor-assay potency score (higher = more potent) is -0.294. For TTGCTGTAGAGCTCCGCGCTGG, in assay [2], the sensor-assay potency score (higher = more potent) was -0.717. In turn, TTTGAAGTCACCATTCTGTTGC displayed a sensor-assay potency score (higher = more potent) in assay [1] of 0.443. For the sequence TAACAGGAGAGACAGCAACAGC, the sensor-assay potency score (higher = more potent) in [2] is -1.23. Still for that read-out and setting: to TCAGCTCTGACACATACCGGGT belongs -1.42; to TCTTTTTGTAACCTTCGCCCAA, -0.683.

For the sequence TTCAACGTAGGAAACTCTGAGA, the sensor-assay potency score (higher = more potent) in [3] was -0.249. Take TTGCATTCACAGTCGCTGCCTT: in assay [4], the sensor-assay potency score (higher = more potent) is -0.0743.

As to TTAGTAAACACATACTCGTTTC, the sensor-assay potency score (higher = more potent) in assay [4] was -0.767. With TAATTCAACCTTTTTGTCCTTC, the sensor-assay potency score (higher = more potent) in assay [3] stood at 0.526. In the case of TTTTGTGCTTGCTGTATCCCAC, the sensor-assay potency score (higher = more potent) in [1] is -0.201. Consider TTGATCAAAGTTGCTCGGCAGG, for which the sensor-assay potency score (higher = more potent) in [2] was -0.679. In the case of TACAATAATTTCATGATGCTTA, in assay [4], the sensor-assay potency score (higher = more potent) was -0.231. With TACTTTTCTGCGAACTTCCCAT, the sensor-assay potency score (higher = more potent) in [3] was -0.283.

Consider TTTGACACAGTCAACAGCGGCA, for which the sensor-assay potency score (higher = more potent) in assay [3] is -0.283. With TTGGTCAGTGTGAGCACGCTGG, the sensor-assay potency score (higher = more potent) in assay [2] was -0.355. TCTTAGTAAACACATACTCGTT: the sensor-assay potency score (higher = more potent) in [4] was -0.91. Turning to TAAACACATACTCGTTTCCTGA, in assay [4], the sensor-assay potency score (higher = more potent) is -0.83. As to TAGAACATGACCAAGGTGTGTT, the sensor-assay potency score (higher = more potent) in [3] turned out to be 0.669. With TAGCACTGGAGACTCGTTGATC, the sensor-assay potency score (higher = more potent) in [2] is -0.385. With TTCTTCTTCAGGGTCTCCCGGA, in [3], the sensor-assay potency score (higher = more potent) is -0.62. The sequence TAGCAAGCAATTATGCTGCTAT returned a sensor-assay potency score (higher = more potent) in assay [4] of 0.445. In the case of TCAACTTTCATCTTCTTGCACA, the sensor-assay potency score (higher = more potent) in assay [3] is -0.596.

On to TTAAAGATGGTCGCTCTCCGTT, for which the sensor-assay potency score (higher = more potent) in assay [5] was -0.54. In the case of TCAACTTTGGAGACAGTCCTAT, the sensor-assay potency score (higher = more potent) in assay [6] was -0.343. For the sequence TTTTCTTTAAAGCTACATCTGA, the sensor-assay potency score (higher = more potent) in assay [7] is -0.486. Consider TCATCTAGCGACTCGTAGGAGT, for which the sensor-assay potency score (higher = more potent) in assay [5] was -0.615. In turn, AACTTTGTCAATGTGATCCTTT displayed a sensor-assay potency score (higher = more potent) in assay [7] of 0.355. Regarding TAAACGTAGATGGAACTTCATC, the sensor-assay potency score (higher = more potent) in assay [7] is -1.36.

As for TACGCTTCTGAGGTCTTCCTTT, the sensor-assay potency score (higher = more potent) in assay [7] was -0.455. Take TTAGTGTAGACAAACATGGCCA: in [8], the sensor-assay potency score (higher = more potent) was -0.26. As to TTGTGTTCTTATGACATTCAGC, the sensor-assay potency score (higher = more potent) in assay [7] is -0.605. Consider TAGGAGGTTCTGAAGTTCCGGG, for which, in assay [6], the sensor-assay potency score (higher = more potent) is -0.239. For the sequence TGCATTGTCAGCAACATGCAAA, in [7], the sensor-assay potency score (higher = more potent) is -1.12. Regarding TTTCAGCAGCATCCACAGGGAC, the sensor-assay potency score (higher = more potent) in [8] is -0.746.

As for TTCAGAGATGATAAGCACCGAG, the sensor-assay potency score (higher = more potent) in assay [6] was -0.0452. Consider TTTTGGTCACTGATGAACTGGG, for which, in assay [5], the sensor-assay potency score (higher = more potent) was -0.438. In the case of TTCATTTGGAACAAATTTCATG, the sensor-assay potency score (higher = more potent) in [7] was -0.714. For the sequence TATCGAGTCAGCTTCTTGGAGA, in [5], the sensor-assay potency score (higher = more potent) is -0.636. Take TAGACAAACATGGCCAGGTCAT: the sensor-assay potency score (higher = more potent) in assay [8] was -0.9. In the case of TTTCCTAGGAATACACTTCTAA, the sensor-assay potency score (higher = more potent) in [6] was found to be 0.166.

Turning to TTTCTTATCACCATCAAACTGG, the sensor-assay potency score (higher = more potent) in assay [6] was -0.51. As for TTTGTAGGTCTTGACCACGTCC, the sensor-assay potency score (higher = more potent) in assay [5] was -0.178. In the case of TTGAGGTCTCGGCACCGTCTTG, the sensor-assay potency score (higher = more potent) in assay [6] is -1.68. With TTTCTTTAAAGCTACATCTGAT, the sensor-assay potency score (higher = more potent) in assay [7] was -0.534. In the case of TAGACTCTTGGCAAACTCCCTG, the sensor-assay potency score (higher = more potent) in assay [5] turned out to be 0.333.

Regarding TTGGTGTGGATAAACTGCCCTG, the sensor-assay potency score (higher = more potent) in assay [6] was -0.35. On to TTTGGAACAAATTTCATGCATC, for which, in assay [7], the sensor-assay potency score (higher = more potent) was -0.293. In the case of TTGGCTCATGCACTGAAGCTGG, the sensor-assay potency score (higher = more potent) in [9] is -0.819. The sequence TTTGGTGGTGCTGTAACTCTAC yielded a sensor-assay potency score (higher = more potent) in [7] of 0.653. As for CAGAACTCCACCAACCAGCTGG, in assay [8], the sensor-assay potency score (higher = more potent) was -1.04. Turning to TAGGTCTTGACCACGTCCCGGC, the sensor-assay potency score (higher = more potent) in assay [5] was -0.311.
